“And” between values parts separate entries of the source, which are not always exact repeats. Equal values may be shown once. Inconclusive results are not listed. Where a call stands in place of a potency, no number is given. The source made the active and inactive calls. The call rests on the fitted dose curve; in most records, active means well fitted curve in the direction sought with a large enough effect; inconclusive means small, poorly fitted or top-dose-only effect, or another doubt; inactive means no such curve, though single readings can be large; an effect the other way counts as inactive or inconclusive.
How the values were obtained:
[1] = qHTS of pediatric cancer cell lines to identify multiple opportunities for drug repurposing: Primary screen for BT-37 cells (AID 1347094); further: potency means the concentration at half of the fitted maximal effect
Method in brief: (§1)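 Following a 5-hour attachment period, cells at 500-1,000/well received compounds and were cultured for 48 hours. CellTiter-Glo was added and luminescence read to estimate viable, metabolically active cells.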

[2] = qHTS of pediatric cancer cell lines to identify multiple opportunities for drug repurposing: Primary screen for NB-EBc1 cells (AID 1347095); further: potency means the concentration at half of the fitted maximal effect
Method in brief: as §1

[3] = qHTS of pediatric cancer cell lines to identify multiple opportunities for drug repurposing: Primary screen for U-2 OS cells (AID 1347096); further: nearly all actives have a fitted effect of over 50% in size; further: potency means the concentration at half of the fitted maximal effect
Method in brief: (§2)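 Cells (500-1,000/well) rested 5 h, then received compounds for 48 h; metabolically active cells were measured by CellTiter-Glo luminescence. Final concentrations spanned up to 46 µM (MIPE, 11-point) or 0.59 nM-46 µM (NPC, 8-point) in primary screens, 11-point in follow-ups.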

[4] = qHTS of pediatric cancer cell lines to identify multiple opportunities for drug repurposing: Primary screen for Saos-2 cells (AID 1347097); further: nearly all actives have a fitted effect of over 40% in size; further: potency means the concentration at half of the fitted maximal effect
Method in brief: as §1

[5] = qHTS of pediatric cancer cell lines to identify multiple opportunities for drug repurposing: Primary screen for SK-N-SH cells (AID 1347098); further: nearly all actives have a fitted effect of over 65% in size; further: potency means the concentration at half of the fitted maximal effect
Method in brief: as §2

[6] = qHTS of pediatric cancer cell lines to identify multiple opportunities for drug repurposing: Primary screen for NB1643 cells (AID 1347099); further: nearly all actives have a fitted effect of over 50% in size
Method in brief: as §1

[7] = qHTS of pediatric cancer cell lines to identify multiple opportunities for drug repurposing: Primary screen for LAN-5 cells (AID 1347100); further: potency means the concentration at half of the fitted maximal effect
Method in brief: as §2

[8] = qHTS of pediatric cancer cell lines to identify multiple opportunities for drug repurposing: Primary screen for Rh18 cells (AID 1347102); further: nearly all actives have a fitted effect of over 65% in size
Method in brief: as §2

[9] = qHTS of pediatric cancer cell lines to identify multiple opportunities for drug repurposing: Primary screen for OHS-50 cells (AID 1347103); further: nearly all actives have a fitted effect of over 40% in size; further: potency means the concentration at half of the fitted maximal effect
Method in brief: as §2

[10] = qHTS of pediatric cancer cell lines to identify multiple opportunities for drug repurposing: Primary screen for RD cells (AID 1347104); further: nearly all actives have a fitted effect of over 55% in size; further: potency means the concentration at half of the fitted maximal effect
Method in brief: as §1

[11] = qHTS of pediatric cancer cell lines to identify multiple opportunities for drug repurposing: Primary screen for MG 63 (6-TG R) cells (AID 1347105); further: nearly all actives have a fitted effect of over 50% in size
Method in brief: as §1

[12] = qHTS of pediatric cancer cell lines to identify multiple opportunities for drug repurposing: Primary screen for control Hh wild type fibroblast cells (AID 1347106);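 further: series mostly up to about 46 µM; a drop in luminescence marks cytotoxicity and a rise apparent proliferation; nearly all actives have a fitted effect of over 55% in size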
Method in brief: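 Viability after 48 h compound treatment at 37C, 500-1,000 cells/well, read as ATP luminescence with CellTiter-Glo. Primary screens used 11-point (MIPE, 0.78 nM-46 µM) or 8-point (NPC, 0.59 nM-46 µM) final concentrations; follow-up screens used 11-point dilutions.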

[13] = qHTS of pediatric cancer cell lines to identify multiple opportunities for drug repurposing: Primary screen for Rh30 cells (AID 1347107); further: series mostly up to about 46 µM; nearly all actives have a fitted effect of over 75% in size
Method in brief: as §2

[14] = qHTS of pediatric cancer cell lines to identify multiple opportunities for drug repurposing: Primary screen for Rh41 cells (AID 1347108); further: nearly all actives have a fitted effect of over 70% in size; further: potency means the concentration at half of the fitted maximal effect
Method in brief: as §1

[15] = qHTS of pediatric cancer cell lines to identify multiple opportunities for drug repurposing: Primary screen for BT-12 cells (AID 1347101); further: nearly all actives have a fitted effect of over 25% in size; further: potency means the concentration at half of the fitted maximal effect
Method in brief: as §2

[16] = qHTS of pediatric cancer cell lines to identify multiple opportunities for drug repurposing: Confirmatory screen for NB1643 cells (AID 1347109); further: nearly all actives have a fitted effect of over 45% in size
Method in brief: as §2

[17] = qHTS of pediatric cancer cell lines to identify multiple opportunities for drug repurposing: Confirmatory screen for A673 cells (AID 1347110);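 further: cells exposed to compound for 48 h before the viability read; nearly all actives have a fitted effect of over 65% in size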; further: potency means the concentration at half of the fitted maximal effect
Method in brief: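 Concentration-response curves came straight from titrations: 11 points (0.78 nM to 46 µM) for MIPE and several concentrations (0.59 nM to 46 µM) for NPC in primary, 11 points in follow-up. Readout: ATP luminescence at 48 h.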

[18] = qHTS of pediatric cancer cell lines to identify multiple opportunities for drug repurposing: Confirmatory screen for BT-12 cells (AID 1347112); further: nearly all actives have a fitted effect of over 55% in size; further: potency means the concentration at half of the fitted maximal effect
Method in brief: as §2

[19] = qHTS of pediatric cancer cell lines to identify multiple opportunities for drug repurposing: Confirmatory screen for LAN-5 cells (AID 1347113); further: nearly all actives have a fitted effect of over 65% in size; further: potency means the concentration at half of the fitted maximal effect
Method in brief: as §2

[20] = qHTS of pediatric cancer cell lines to identify multiple opportunities for drug repurposing: Confirmatory screen for SK-N-MC cells (AID 1347111);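 further: potency means the concentration at half of the fitted maximal effect; cells exposed to compound for 48 h before the readout; nearly all actives have a fitted effect of over 70% in size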
Method in brief: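 Seed 500-1,000 cells/well; rest 5 h at 37 degrees C. Pin-transfer compounds, 11-point titration. Incubate 48 h. Add CellTiter-Glo, 15 min RT, read luminescence.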

SMILES | Potency [1] | Potency [2] | Potency [3] | Potency [4] | Potency [5] | Potency [6] | Potency [7] | Potency [8] | Potency [9] | Potency [10] | Potency [11] | Potency [12] | outcome [13] | Potency [14] | Potency [15] | Potency [16] | Potency [17] | Potency [18] | Potency [19] | Potency [20]
CC(=O)OCC(CCn1cnc2cnc(N)nc21)COC(C)=O | inactive | inactive | inactive | inactive | inactive | inactive | inactive | inactive | inactive | inactive | inactive | inactive | inactive | inactive |  |  |  |  |  | 
CS(=O)(=O)Nc1ccc([N+](=O)[O-])cc1Oc1ccccc1 | inactive | inactive | inactive | inactive | inactive |  |  | inactive | inactive | inactive | inactive | inactive | inactive | inactive | inactive | inactive | inactive | inactive | inactive | 
COc1nc(C)nc(Cl)c1NC1=NCCN1 | inactive | inactive | inactive | inactive | inactive | inactive | inactive | inactive | inactive | inactive | inactive | inactive | inactive | inactive | inactive |  |  |  |  | 
NCCS(=O)(=O)O | inactive | inactive | inactive | inactive | inactive | inactive | inactive | inactive | inactive | inactive | inactive | inactive | inactive | inactive |  |  |  |  |  | 
Fc1ccc([C@@H]2CCNC[C@H]2COc2ccc3c(c2)OCO3)cc1 | inactive | inactive | inactive | inactive | inactive | inactive | inactive |  |  |  | inactive | inactive | inactive | inactive | inactive |  |  |  |  | 
CN(C)CCC=C1c2ccccc2C=Cc2ccccc21 | inactive | inactive | inactive | 29.6 µM (active) | 27.3 µM (active) | inactive | inactive | inactive | 27.6 µM (active) |  | inactive | inactive | inactive | inactive |  |  |  |  |  | 
CC#C[C@]1(O)CC[C@H]2[C@@H]3CCC4=CC(=O)CCC4=C3[C@@H](c3ccc(N(C)C)cc3)C[C@@]21C | 0.243 µM (active) | 0.526 µM (active) | 0.935 µM (active) | 2.64 µM (active) | 0.242 µM (active) | inactive | 16.8 µM (active) and 209 nM (active) |  | 7.69 µM (active) | 26.6 µM (active) and 662 nM (active) |  | inactive | inactive | 0.743 µM (active) | 0.685 µM (active) |  |  | inactive |  | 
CCCNCC(O)COc1ccccc1C(=O)CCc1ccccc1 (stereo not drawn) | inactive | inactive | inactive | inactive | 21.7 µM (active) | inactive |  |  |  | 33.2 µM (active) | inactive | inactive | inactive | inactive |  |  |  |  |  | 
NCCc1cnc[nH]1 | inactive | inactive | inactive | inactive | inactive | inactive | inactive | inactive | inactive | inactive | inactive | inactive | inactive | inactive |  |  |  |  |  | 
Nc1nnc(-c2cccc(Cl)c2Cl)c(N)n1 | inactive | inactive | inactive | inactive | inactive | inactive | inactive | inactive | inactive | inactive | inactive | inactive | inactive | inactive |  |  |  |  |  | 
Clc1ccc2c(c1)C(N1CCNCC1)=Nc1ccccc1O2 | inactive | inactive | inactive | inactive | inactive | inactive | inactive | inactive | inactive | inactive | inactive | inactive | inactive | inactive | inactive |  |  |  |  | 
CN(C)C(=N)N=C(N)N | inactive | inactive | inactive | inactive | inactive | inactive | inactive | inactive | inactive | inactive | inactive | inactive | inactive | inactive | inactive |  |  |  |  | 
CN1CCN(CCCN2c3ccccc3Sc3ccc(Cl)cc32)CC1 | 9.68 µM (active) | inactive | inactive | 0.235 µM (active) | 24.4 µM (active) |  | 9.35 µM (active) |  | 9.68 µM (active) | 9.35 µM (active) and 26.6 µM (active) |  | inactive | inactive | inactive | 6.11 µM (active) |  | 7.37 µM (active) | 16.5 µM (active) | 16.5 µM (active) | 3.69 µM (active)
CC1(C)O[C@H]2CC(=O)OC[C@]23[C@H]2CC[C@@]4(C)[C@H](c5ccoc5)OC(=O)[C@H]5O[C@]54[C@]2(C)C(=O)C[C@@H]13 | inactive | inactive | inactive | inactive | inactive | inactive | inactive | inactive | inactive | inactive | inactive | inactive | inactive | inactive |  |  |  |  |  | 
CCc1cccc2c3c([nH]c12)C(CC)(CC(=O)O)OCC3 (stereo not drawn) | inactive | inactive | inactive | inactive | inactive | inactive | inactive | inactive | inactive | inactive | inactive | inactive | inactive | inactive | inactive |  |  |  |  | 

From PubChem BioAssay (NCATS)
